From ChEMBL document CHEMBL1961873, “Compounds: GSK PKIS; Assays: Nanosyn kinase panel” (2012)
Several values for one entry are separate records, joined by “and”; a condition that tells them apart may be missing. Identical values can stand only once.

Assays:
[1] = molecular target: Ribosomal protein S6 kinase alpha-6 (Homo sapiens) (UniProt Q9UK32); conditions: at 1 µM;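 note: each value is a mean inhibition of RSK4 from a GSK PKIS panel screen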
[2] = molecular target: T1, Serine/threonine-protein kinase Sgk1 (Homo sapiens) (UniProt O00141); conditions: at 0.1 µM
T1 sequence (whole entry): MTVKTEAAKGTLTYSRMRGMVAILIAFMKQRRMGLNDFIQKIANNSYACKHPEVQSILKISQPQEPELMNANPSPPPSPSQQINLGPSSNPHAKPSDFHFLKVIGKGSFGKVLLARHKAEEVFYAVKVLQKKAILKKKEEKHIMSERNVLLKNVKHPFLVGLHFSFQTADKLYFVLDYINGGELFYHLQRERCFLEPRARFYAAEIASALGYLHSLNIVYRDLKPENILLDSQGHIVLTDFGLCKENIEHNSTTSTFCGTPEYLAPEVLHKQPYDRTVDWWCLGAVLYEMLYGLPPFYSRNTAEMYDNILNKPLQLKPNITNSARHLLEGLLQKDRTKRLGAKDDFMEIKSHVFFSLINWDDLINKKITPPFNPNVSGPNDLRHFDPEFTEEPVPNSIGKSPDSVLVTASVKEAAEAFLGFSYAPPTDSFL

[3] = molecular target: T1, Serine/threonine-protein kinase Sgk1 (Homo sapiens); conditions: at 1 µM
[4] = molecular target: T2, Serine/threonine-protein kinase Sgk2 (Homo sapiens) (UniProt Q9HBY8); conditions: at 0.1 µM
T2 sequence (whole entry): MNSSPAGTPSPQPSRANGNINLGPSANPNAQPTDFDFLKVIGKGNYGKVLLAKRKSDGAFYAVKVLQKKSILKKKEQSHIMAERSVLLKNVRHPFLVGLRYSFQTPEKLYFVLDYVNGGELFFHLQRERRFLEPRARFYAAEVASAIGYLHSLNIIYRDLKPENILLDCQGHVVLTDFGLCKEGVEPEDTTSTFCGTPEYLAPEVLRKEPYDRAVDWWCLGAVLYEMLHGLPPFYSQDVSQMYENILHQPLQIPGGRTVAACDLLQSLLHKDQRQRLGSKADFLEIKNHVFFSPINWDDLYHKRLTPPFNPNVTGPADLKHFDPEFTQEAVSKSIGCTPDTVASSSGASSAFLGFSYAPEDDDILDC

[5] = molecular target: T2, Serine/threonine-protein kinase Sgk2 (Homo sapiens); conditions: at 1 µM
[6] = molecular target: T3, Serine/threonine-protein kinase Sgk3 (Homo sapiens) (UniProt Q96BR1); conditions: at 0.1 µM
T3 sequence (whole entry): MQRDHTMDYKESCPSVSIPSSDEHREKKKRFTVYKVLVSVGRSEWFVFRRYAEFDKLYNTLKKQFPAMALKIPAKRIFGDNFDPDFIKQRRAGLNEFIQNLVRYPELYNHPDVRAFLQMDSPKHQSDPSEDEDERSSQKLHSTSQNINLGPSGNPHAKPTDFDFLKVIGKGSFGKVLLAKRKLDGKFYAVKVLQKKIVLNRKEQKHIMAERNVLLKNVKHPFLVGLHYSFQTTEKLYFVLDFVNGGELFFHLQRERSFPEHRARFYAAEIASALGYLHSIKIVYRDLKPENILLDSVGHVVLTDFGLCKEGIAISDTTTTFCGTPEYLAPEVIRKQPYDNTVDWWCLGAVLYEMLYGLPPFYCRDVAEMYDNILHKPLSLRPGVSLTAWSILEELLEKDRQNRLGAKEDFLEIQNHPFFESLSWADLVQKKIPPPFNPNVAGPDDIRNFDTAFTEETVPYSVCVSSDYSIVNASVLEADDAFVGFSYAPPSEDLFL

[7] = molecular target: T3, Serine/threonine-protein kinase Sgk3 (Homo sapiens); conditions: at 1 µM
[8] = molecular target: 5'-AMP-activated protein kinase catalytic subunit alpha-1 (Homo sapiens) (UniProt Q13131); conditions: at 0.1 µM
5'-AMP-activated protein kinase catalytic subunit alpha-1 (Homo sapiens), sequence (Q13131 whole entry, looked up): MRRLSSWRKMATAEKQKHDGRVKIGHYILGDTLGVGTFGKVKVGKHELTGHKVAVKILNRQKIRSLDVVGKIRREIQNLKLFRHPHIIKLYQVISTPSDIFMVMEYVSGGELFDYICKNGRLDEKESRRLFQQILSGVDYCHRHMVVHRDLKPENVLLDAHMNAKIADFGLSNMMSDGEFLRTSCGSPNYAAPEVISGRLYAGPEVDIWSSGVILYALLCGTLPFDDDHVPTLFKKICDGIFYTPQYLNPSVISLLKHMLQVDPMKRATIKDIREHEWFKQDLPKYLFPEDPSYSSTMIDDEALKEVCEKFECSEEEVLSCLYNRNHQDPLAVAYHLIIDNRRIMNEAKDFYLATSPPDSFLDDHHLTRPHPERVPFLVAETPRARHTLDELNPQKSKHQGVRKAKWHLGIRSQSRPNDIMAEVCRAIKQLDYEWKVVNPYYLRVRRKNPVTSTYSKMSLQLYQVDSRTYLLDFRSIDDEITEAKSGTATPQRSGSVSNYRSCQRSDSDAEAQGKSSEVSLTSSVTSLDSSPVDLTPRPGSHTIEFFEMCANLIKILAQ

[9] = molecular target: 5'-AMP-activated protein kinase catalytic subunit alpha-1 (Homo sapiens) (UniProt Q13131); conditions: at 1 µM
[10] = molecular target: 5'-AMP-activated protein kinase catalytic subunit alpha-2 (Homo sapiens) (UniProt P54646); conditions: at 0.1 µM
5'-AMP-activated protein kinase catalytic subunit alpha-2 (Homo sapiens), sequence (P54646 whole entry, looked up): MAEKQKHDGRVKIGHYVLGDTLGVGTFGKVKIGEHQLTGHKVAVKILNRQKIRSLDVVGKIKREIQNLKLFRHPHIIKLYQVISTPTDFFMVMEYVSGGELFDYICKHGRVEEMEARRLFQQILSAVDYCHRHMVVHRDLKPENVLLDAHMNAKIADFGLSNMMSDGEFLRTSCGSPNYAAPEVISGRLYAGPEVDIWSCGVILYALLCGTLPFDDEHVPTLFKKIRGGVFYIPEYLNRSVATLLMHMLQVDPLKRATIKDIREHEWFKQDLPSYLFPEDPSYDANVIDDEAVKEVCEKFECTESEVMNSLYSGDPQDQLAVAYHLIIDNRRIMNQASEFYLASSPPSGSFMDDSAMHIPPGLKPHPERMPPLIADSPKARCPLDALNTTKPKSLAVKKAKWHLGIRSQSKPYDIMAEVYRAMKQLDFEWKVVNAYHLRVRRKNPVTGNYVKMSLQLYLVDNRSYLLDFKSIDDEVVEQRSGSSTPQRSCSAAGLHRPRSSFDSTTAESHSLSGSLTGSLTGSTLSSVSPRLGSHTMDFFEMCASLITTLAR

[11] = molecular target: 5'-AMP-activated protein kinase catalytic subunit alpha-2 (Homo sapiens) (UniProt P54646); conditions: at 1 µM
[12] = molecular target: T4, NUAK family SNF1-like kinase 1 (Homo sapiens) (UniProt O60285); conditions: at 0.1 µM
T4 sequence (whole entry): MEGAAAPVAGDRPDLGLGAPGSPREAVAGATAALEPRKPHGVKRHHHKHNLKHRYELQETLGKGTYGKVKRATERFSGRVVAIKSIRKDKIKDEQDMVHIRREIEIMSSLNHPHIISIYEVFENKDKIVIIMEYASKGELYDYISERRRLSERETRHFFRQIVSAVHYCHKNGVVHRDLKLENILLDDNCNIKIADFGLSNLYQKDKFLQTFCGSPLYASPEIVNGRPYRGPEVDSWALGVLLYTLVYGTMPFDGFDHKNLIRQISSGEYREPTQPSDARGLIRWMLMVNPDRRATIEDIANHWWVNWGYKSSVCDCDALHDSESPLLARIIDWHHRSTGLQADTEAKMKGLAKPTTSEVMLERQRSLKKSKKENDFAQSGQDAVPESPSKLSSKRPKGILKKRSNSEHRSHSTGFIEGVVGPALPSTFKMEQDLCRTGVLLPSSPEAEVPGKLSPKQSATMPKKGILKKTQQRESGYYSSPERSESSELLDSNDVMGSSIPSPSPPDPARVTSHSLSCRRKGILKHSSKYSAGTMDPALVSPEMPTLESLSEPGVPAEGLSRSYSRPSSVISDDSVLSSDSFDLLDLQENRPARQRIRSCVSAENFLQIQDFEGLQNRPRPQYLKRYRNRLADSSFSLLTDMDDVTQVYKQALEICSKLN

[13] = molecular target: T4, NUAK family SNF1-like kinase 1 (Homo sapiens); conditions: at 1 µM
[14] = molecular target: T5, Serine/threonine-protein kinase BRSK1 (Homo sapiens) (UniProt Q8TDC3); conditions: at 0.1 µM
T5 sequence (whole entry): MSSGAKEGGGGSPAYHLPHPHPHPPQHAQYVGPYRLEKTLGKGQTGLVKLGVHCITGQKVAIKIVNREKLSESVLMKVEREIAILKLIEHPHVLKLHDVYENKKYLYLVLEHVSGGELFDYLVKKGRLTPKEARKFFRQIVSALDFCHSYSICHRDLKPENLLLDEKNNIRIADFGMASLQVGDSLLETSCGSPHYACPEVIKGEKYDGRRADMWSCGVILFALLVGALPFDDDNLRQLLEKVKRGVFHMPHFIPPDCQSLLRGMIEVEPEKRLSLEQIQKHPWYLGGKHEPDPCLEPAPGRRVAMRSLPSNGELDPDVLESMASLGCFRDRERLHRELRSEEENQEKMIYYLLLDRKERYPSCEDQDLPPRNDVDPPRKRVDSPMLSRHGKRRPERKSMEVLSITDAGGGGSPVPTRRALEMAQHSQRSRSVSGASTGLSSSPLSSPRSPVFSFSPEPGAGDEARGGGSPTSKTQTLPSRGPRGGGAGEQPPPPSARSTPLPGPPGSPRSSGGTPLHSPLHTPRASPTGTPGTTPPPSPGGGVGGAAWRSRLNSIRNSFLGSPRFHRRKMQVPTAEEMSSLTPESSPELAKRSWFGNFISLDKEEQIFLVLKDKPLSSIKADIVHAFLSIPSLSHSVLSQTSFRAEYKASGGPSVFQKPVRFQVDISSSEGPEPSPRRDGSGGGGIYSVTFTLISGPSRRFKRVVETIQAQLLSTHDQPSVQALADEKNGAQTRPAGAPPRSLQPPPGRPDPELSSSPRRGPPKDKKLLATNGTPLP

[15] = molecular target: T5, Serine/threonine-protein kinase BRSK1 (Homo sapiens); conditions: at 1 µM
[16] = molecular target: T6, Serine/threonine-protein kinase BRSK2 (Homo sapiens) (UniProt Q8IWQ3); conditions: at 0.1 µM
T6 sequence (whole entry): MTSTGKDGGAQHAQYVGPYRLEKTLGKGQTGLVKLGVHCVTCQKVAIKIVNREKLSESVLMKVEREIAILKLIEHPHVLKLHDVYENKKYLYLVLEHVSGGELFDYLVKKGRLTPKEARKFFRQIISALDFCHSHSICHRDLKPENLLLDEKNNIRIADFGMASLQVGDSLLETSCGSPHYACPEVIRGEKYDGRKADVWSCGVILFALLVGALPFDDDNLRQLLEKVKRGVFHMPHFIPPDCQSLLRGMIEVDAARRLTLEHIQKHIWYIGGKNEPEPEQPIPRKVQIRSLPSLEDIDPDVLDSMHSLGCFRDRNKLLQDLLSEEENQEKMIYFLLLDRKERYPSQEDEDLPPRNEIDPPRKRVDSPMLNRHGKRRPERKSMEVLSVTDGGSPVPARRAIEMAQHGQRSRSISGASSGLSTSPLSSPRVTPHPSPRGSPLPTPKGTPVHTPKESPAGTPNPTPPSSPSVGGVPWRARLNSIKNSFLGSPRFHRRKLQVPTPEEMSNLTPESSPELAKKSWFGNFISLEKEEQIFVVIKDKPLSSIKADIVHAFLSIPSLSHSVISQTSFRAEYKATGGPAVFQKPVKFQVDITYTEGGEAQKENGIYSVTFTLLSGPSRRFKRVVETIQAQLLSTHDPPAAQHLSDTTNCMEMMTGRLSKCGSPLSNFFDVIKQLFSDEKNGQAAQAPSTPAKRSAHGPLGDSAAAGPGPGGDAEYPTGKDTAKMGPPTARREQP

[17] = molecular target: T6, Serine/threonine-protein kinase BRSK2 (Homo sapiens); conditions: at 1 µM
[18] = molecular target: Calcium/calmodulin-dependent protein kinase type 1D (Homo sapiens) (UniProt Q8IU85); conditions: at 0.1 µM
Calcium/calmodulin-dependent protein kinase type 1D (Homo sapiens), sequence (Q8IU85 whole entry, looked up): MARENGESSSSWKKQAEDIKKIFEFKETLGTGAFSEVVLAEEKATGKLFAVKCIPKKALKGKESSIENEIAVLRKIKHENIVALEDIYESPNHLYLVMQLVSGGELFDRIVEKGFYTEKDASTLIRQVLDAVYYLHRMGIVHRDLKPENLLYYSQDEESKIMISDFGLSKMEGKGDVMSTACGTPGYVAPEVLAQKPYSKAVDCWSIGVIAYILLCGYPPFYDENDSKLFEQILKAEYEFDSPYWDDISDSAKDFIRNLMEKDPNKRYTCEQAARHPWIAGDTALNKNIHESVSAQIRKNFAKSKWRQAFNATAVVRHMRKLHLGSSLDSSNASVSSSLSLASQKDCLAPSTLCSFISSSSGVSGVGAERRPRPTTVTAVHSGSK

[19] = molecular target: Calcium/calmodulin-dependent protein kinase type 1D (Homo sapiens) (UniProt Q8IU85); conditions: at 1 µM
[20] = molecular target: Calcium/calmodulin-dependent protein kinase type II subunit alpha (Homo sapiens) (UniProt Q9UQM7); conditions: at 0.1 µM;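 note: reported values are averages (mean inhibition of CAMK2A)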
Calcium/calmodulin-dependent protein kinase type II subunit alpha (Homo sapiens), sequence (Q9UQM7 whole entry): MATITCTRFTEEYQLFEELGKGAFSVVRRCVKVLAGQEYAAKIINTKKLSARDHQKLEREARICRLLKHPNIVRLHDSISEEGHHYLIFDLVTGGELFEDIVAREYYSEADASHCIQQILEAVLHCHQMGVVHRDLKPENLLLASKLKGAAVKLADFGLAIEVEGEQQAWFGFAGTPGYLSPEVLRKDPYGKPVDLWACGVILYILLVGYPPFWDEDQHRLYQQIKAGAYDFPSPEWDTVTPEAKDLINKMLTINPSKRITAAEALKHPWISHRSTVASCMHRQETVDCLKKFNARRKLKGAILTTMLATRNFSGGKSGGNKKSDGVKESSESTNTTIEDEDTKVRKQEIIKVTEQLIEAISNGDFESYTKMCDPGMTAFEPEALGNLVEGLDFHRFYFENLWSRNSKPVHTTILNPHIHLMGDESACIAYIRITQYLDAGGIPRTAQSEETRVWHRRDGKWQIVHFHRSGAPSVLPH

Ribosomal protein S6 kinase alpha-6 (Homo sapiens), sequence (Q9UK32 whole entry): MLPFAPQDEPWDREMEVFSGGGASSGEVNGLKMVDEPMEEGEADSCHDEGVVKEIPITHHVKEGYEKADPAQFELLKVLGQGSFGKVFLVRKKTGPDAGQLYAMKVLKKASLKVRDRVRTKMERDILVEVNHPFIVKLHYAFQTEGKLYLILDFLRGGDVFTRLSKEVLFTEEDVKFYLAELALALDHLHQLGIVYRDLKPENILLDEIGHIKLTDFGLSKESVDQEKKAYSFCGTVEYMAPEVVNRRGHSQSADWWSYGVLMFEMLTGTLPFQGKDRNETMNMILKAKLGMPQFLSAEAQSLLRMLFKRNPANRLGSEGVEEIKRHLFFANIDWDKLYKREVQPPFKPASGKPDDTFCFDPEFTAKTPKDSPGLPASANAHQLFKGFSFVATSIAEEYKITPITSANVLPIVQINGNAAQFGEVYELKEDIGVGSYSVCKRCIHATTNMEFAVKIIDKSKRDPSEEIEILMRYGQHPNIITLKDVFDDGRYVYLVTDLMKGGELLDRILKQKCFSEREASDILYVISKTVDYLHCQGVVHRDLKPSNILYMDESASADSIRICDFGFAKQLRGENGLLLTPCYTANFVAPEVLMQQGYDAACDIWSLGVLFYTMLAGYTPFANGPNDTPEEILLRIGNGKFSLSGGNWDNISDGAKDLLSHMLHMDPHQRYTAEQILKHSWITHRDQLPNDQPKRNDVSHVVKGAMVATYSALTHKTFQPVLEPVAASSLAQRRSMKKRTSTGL

Structure (SMILES) | inhibition [1] | inhibition [2] | inhibition [3] | inhibition [4] | inhibition [5] | inhibition [6] | inhibition [7] | inhibition [8] | inhibition [9] | inhibition [10] | inhibition [11] | inhibition [12] | inhibition [13] | inhibition [14] | inhibition [15] | inhibition [16] | inhibition [17] | inhibition [18] | inhibition [19] | inhibition [20]
c1ccc(-c2n[nH]cc2-c2ccnc(-c3ccc(OCCn4ccnc4)cc3)c2)nc1 | 1.74% | 0.97% | 2.43% | 0.56% | 0.22% | 0.55% | 2.01% | 0.79% | 3.29% | 2.92% | 1.29% | -0.74% | 7.14% | 0.8% | 1.98% | 0.62% | 4.44% | -0.08% | 0.91% | -3.32%
Nc1nonc1-c1nc2cnccc2n1C1CC1 | 39.3% and 40.7% | 2.58% and 2.55% | 12.5% and 16.1% | 8.13% and 8.47% | 50.4% and 54.2% | 20% and 22.1% | 61.8% and 65.5% | 5.9% and 3.15% | 14.3% and 11.5% | 1.84% and 3.94% | 7.08% and 5.85% | 5% and 1.55% | 13.1% and 10.2% | 5.76% and 4.57% | 21.7% and 18.1% | 8.42% and 4.02% | 27.9% and 27.1% | 0.19% and 0.41% | 1.1% and 0.69% | 4.16% and 0.57%
